Data on 39 molecules can be found in the supplement of paper PMC10941209.

Unmarked numbers belong to inactive results.

For this experiment, the system named is Toxoplasma gondii RH 2F1 tachyzoites (intracellular in HFF). In words: parasite survival relative to DMSO control; higher = less antiparasitic activity, active = 20 or less. The settings on record: 1 µM; 72 h. In outline:
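Survival is the β-galactosidase-derived signal from intracellular Toxoplasma gondii RH-2F1 tachyzoites, expressed as a percentage of infected wells treated with DMSO. HFF cells (5 × 10^3 cells/well, 96-well plates) were infected with 5 × 10^3 parasites in D2 medium for 3 h and then treated with compound at 1 μM for 72 h at 37°C in 5% CO2. After lysis, CPRG was added and absorbance at 570 nm was read at 30 min, with 2 or more biological replicates.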
For the molecule `Cn1cncc1[C@@](N)(c1ccc(Cl)cc1)c1ccc2c(c1)c(-c1cccc(Cl)c1)cc(=O)n2C`, the parasite survival is 59.1%.

For `COc1cc2c(O)c3c(c(-c4ccc5c(c4)OCO5)c2cc1OC)C(=O)OC3`, the parasite survival is 46.1%.

As for `CC(=O)NC[C@H]1CN(c2ccc(N3CCSCC3)c(F)c2)C(=O)O1`, the parasite survival was 44%.

Regarding `N[C@@H]1CN(c2c(F)cc3c(=O)c(C(=O)O)cn([C@@H]4C[C@@H]4F)c3c2Cl)CC12CC2`, the parasite survival was 51.8%.

Consider `COc1ccc2cc3[n+](cc2c1OCCN(CCn1cncn1)Cc1ccc(F)cc1F)CCc1cc2c(cc1-3)OCO2`, for which the parasite survival was 47.3%.

In the case of `CN(C)CCCNC(=O)c1ccc(-c2cc(O)c3ncccc3c2)cc1`, the parasite survival was 81.2%.

`O=c1oc2ccc(Br)cc2cc1CSc1ncc[nH]1`: the parasite survival was 63.6%.

Consider `O=S(=O)(Nc1ccc(O)cc1)c1cccc2cccnc12`, for which the parasite survival was 64.4%.

With `COc1cc(C)c2c(Oc3cccc(C(F)(F)F)c3)c(OC)cc(NC(C)CCCN)c2n1` (centres undefined), the parasite survival was 27.2%.

Consider `Nc1nc(=O)[nH]cc1F`, for which the parasite survival is 51.9%.

As for `O=S(=O)(Nc1ccc(-n2cccc2)cc1)c1ccc(Cl)c(Cl)c1`, the parasite survival is 58.1%.

`Cn1cc(NC(=O)c2cc(NC(=O)c3ccc(/C=C/c4cnc5ccccc5c4)cc3)cn2C)cc1C(=O)NCCN1CCOCC1`: the parasite survival was 12.8% (active).

Consider `COc1cc(C2C3=C(CC(C)(C)CC3=O)Nc3ccccc3N2C(C)=O)ccc1OCc1ccccc1` (centres undefined), for which the parasite survival is 56.3%.

In the case of `CC(Oc1ccc(Cl)cc1Cl)C(=O)NCc1ccc2c(c1)OCO2` (centres undefined), the parasite survival was 31.2%.

As to `O=C(Nc1cccc(C2=NCCN2)c1)c1ccc(-c2ccc(C(=O)Nc3cccc(C4=NCCN4)c3)cc2)cc1`, the parasite survival was 22.1%.

Regarding `CC[C@H](CO)Nc1nc(NCc2ccccc2)c2ncn(C(C)C)c2n1`, the parasite survival was 87.1%.

`Cc1nc(-c2ccc(C3N(C)c4ccc(F)cc4C(=O)N3c3ccccc3)s2)cs1` (centres undefined): the parasite survival is 59.2%.

Consider `CONC(=N)c1ccc(-c2ccc(-c3ccc(C(=N)NOC)cc3)o2)cc1`, for which the parasite survival is 49.7%.

`CCOC(=O)N[C@@H]1CC[C@@H]2[C@@H](C1)C[C@H]1C(=O)O[C@H](C)[C@H]1[C@H]2/C=C/c1ccc(-c2cccc(F)c2)cn1`: the parasite survival is 23%.

For the molecule `CCc1nc(N)nc(N)c1C#CC(C)c1cc(OC)cc(-c2ccncc2)c1` (centres undefined), the parasite survival is 4.08% (active).

`C[C@H]1CC[C@]2(NC1)O[C@H]1C[C@H]3[C@@H]4CC[C@H]5C[C@@H](O)CC[C@]5(C)[C@H]4CC[C@]3(C)[C@H]1[C@@H]2C`: the parasite survival was 41.1%.

Regarding `COC(=O)Nc1nc2ccccc2[nH]1`, the parasite survival was 53%.

As for `CC(=O)Oc1ccccc1C(=O)Nc1ncc([N+](=O)[O-])s1`, the parasite survival was 75.8%.

Take `COc1ccc(C2=CC(c3c(F)cccc3Cl)n3ncnc3N2)cc1` (centres undefined): the parasite survival is 71.5%.

Take `C[C@H]1[C@@H](c2cccc(C(F)(F)F)c2)OC(=O)N1C(=O)NCc1cncc2ccccc12`: the parasite survival was 40.6%.

For `CCCCCCCc1[nH]c2ccccc2c(=O)c1O`, the parasite survival is 49%.

Consider `O=C(NCc1cccc2ccccc12)c1cccs1`, for which the parasite survival is 32%.

As to `O=C(O)/C=C/C=C/c1cccc(Oc2cc(Cl)cc(Cl)c2)c1`, the parasite survival is 36.2%.

Turning to `C[N+]1(C)CCCC(OC(=O)C(O)(c2ccccc2)c2ccccc2)C1` (centres undefined), the parasite survival was 61.6%.

With `CC(C)c1ccc(COc2cccc(-c3cc([S+](C)[O-])c(C#N)c(=O)[nH]3)c2)cc1` (centres undefined), the parasite survival was 13.2% (active).

For `CSC[C@H]1CN(Cc2c[nH]c3c(N)ncnc23)C[C@@H]1O`, the parasite survival was 45.9%.

For `CC[C@@H]1C(=O)OC[C@@H]1Cc1cncn1C`, the parasite survival was 45.1%.

Turning to `O=C(O)c1cc(-c2ccccc2)nc2ccccc12`, the parasite survival is 67.9%.

For the molecule `CCNC(=O)Nc1cc2c(-c3ccnc(C)c3)ccc(CNC(=O)OC)c2cn1`, the parasite survival was 31.9%.

Regarding `CC(C)(C)c1ccc(OCCn2nc(C(=O)O)c3ccccc3c2=O)cc1`, the parasite survival is 45.3%.

`Cc1ncc([N+](=O)[O-])n1CC(O)CN1CCOCC1` (centres undefined): the parasite survival is 52.5%.

Turning to `Cc1cc(NS(=O)(=O)c2ccc(-c3ccc(F)cc3F)cc2)no1`, the parasite survival is 55%.

Turning to `CCCCC(CC)CNC(=N)NC(=N)NCCCCCCNC(=N)NC(=N)NCC(CC)CCCC` (centres undefined), the parasite survival was 3.8% (active).

Consider `CC(=O)N[C@H](C)C(=O)N[C@H](Cc1ccccc1)C(=O)O`, for which the parasite survival is 61.2%.
